High-throughput results from PubChem BioAssay.
UGM FP inh: M. tuberculosis UGM enzyme inhibitors, primary screen, biochemical, fluorescence polarization, single point; UDP-galactopyranose mutase (Mycobacterium tuberculosis (strain ATCC 25618 / H37Rv)), …; 320,000 tested, 0.06% active; purified UGM, fluorescence polarization probe displacement; inhibition, % at 10 µM; in the data active means inhibition above about 10%, passing the limit was not always enough; inconclusive means no clear call, values can overlap the other calls
Mtb FBA inh: Mtb FBA enzyme inhibitors, primary screen, biochemical, fluorescence, strain H37Rv; purified M. tuberculosis FBA, fluorescence read-out; inhibition, % at 1 µM; 360,000 tested, 2.3% active; in the data active means inhibition above about 27%
Target sequence (P9WQA3 whole entry, looked up): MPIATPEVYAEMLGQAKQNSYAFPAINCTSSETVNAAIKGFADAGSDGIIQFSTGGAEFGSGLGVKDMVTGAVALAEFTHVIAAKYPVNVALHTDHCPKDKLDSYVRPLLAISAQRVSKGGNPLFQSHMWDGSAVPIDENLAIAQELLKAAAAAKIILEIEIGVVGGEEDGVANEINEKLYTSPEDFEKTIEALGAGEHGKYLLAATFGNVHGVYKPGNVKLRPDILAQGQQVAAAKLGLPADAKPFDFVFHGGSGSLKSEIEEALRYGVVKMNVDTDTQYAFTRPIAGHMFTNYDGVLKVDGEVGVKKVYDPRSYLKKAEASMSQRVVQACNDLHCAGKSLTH
Mtb betalactam: beta-lactam sensitization of Mtb H37Rv, H37Rv. M. tuberculosis H37Rv growth with meropenem, percent inhibition. inhibition, % at 25 µM. 330,000 tested, 0.27% active. AID 434955, 2010; call rule not given here;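 further: growth measured after seven days incubation then overnight dye step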
Rv3671c inh: Rv3671c serine protease inhibitors, primary screen, biochemical, fluorescence polarization, M. tuberculosis H37Rv. 320,000 tested, 0.048% active. P9WHR9. inhibition, % at 5.96 µM. AID 2606, 2010; in the data active means inhibition above about 38%;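 further: extracellular domain of Rv3671c used as enzyme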
RecA intein inh: Mtb RecA intein splicing inhibitors, primary screen, biochemical, fluorescence, HTS | 290,000 tested, 0.75% active | cell-free RecA intein splicing | inhibition, % (no concentration beside the values) | Protein RecA (Mycobacterium tuberculosis (strain ATCC 25618 / H37Rv)), P9WHJ3 | AID 2221, 2009; in the data active means inhibition above about 30%; inconclusive means no clear call, values can overlap the other calls
GDH-TPI inh: GDH-TPI coupling enzyme inhibitors, primary screen, artefact control for M. tuberculosis FBA inhibitor project, biochemical, absorbance, full deck | GDH-TPI coupled enzyme counterscreen, NADH absorbance | inhibition, % at 4.8 µM | 360,000 tested, 1.2% active; in the data active means inhibition above about 30%
Of the large screens only hits and unclear results are named; the others gave an inactive call. Most compounds without a hit are left out; they make up all but 4% or so of the library.

Cc1cc(=O)oc2c3c(cc(OCC(=O)NCCCn4ccnc4)c12)OC(C)(C)CC3	Mtb FBA inh active
COc1cc(-c2nc3ccc(C)cn3c2NCc2ccccc2)ccc1SC1CCCCC1	Mtb FBA inh 39
CCc1c(C)sc(NC(=O)C2CC2)c1C(=O)OC(C)C	none
CNC(C)C(=O)NC(C(=O)N1CCCC1C(=O)Nc1ccc2ncccc2c1)C(C)C (centres undefined)	none (no result: RecA intein inh)
N#Cc1ccccc1OCC(=O)N1N=C(c2cccs2)CC1c1ccco1 (centres undefined)	none (no result: RecA intein inh)
Cc1cc(=O)c2cc(C(=O)c3ccccc3)ccc2[nH]1	none
CN1CC(c2ccc(Cl)c(Cl)c2)[C@@]2(COc3ccccc3C2=O)[C@@]12C(=O)Nc1ccccc12 (some centres undefined)	none
COc1ccc2nc(N(CCN(C)C)C(=O)/C=C/c3cccs3)sc2c1	GDH-TPI inh 32
COc1ccccc1-c1cncc(NC(C)=O)n1	none (no result: UGM FP inh, Mtb betalactam, Rv3671c inh, RecA intein inh)
COc1cccc(CN(C)CC(=O)NCc2ccccc2Cl)c1	none
O=C(NNc1c(F)c(F)cc(F)c1F)c1ccc(Cl)nc1	none (no result: RecA intein inh)
Cc1cccc(N2C(=O)NC(=O)/C(=C/c3cc4c(cc3[N+](=O)[O-])OCO4)C2=O)c1	UGM FP inh 11
O=C(Nc1ccc(C(=O)O)cc1)/C(=C\c1ccc2c(c1)OCO2)NC(=O)c1ccco1	none
COc1ccc(-c2nc(C#N)c(N3CCN(c4ccccc4)CC3)o2)cc1	none
Cc1noc(/C=C/N(C)C)c1S(=O)(=O)N(C)CC(=O)NC1CCCCC1	GDH-TPI inh 51
Cc1cc(C)c(NC(=O)C2CCCN(S(=O)(=O)c3c(C)noc3/C=C/N(C)C)C2)c(C)c1 (centres undefined)	GDH-TPI inh 34
O=C(O)C/C(=C\c1ccc(N2CCOCC2)c([N+](=O)[O-])c1)c1nc2ccccc2s1	GDH-TPI inh 32.9
CN(Cc1ccccc1)c1nc(N)c([N+](=O)[O-])c(NCc2ccccc2)n1	GDH-TPI inh 31
CSc1ccc(C#N)cc1NC(=O)c1ccccc1C	none
COP(=O)(OC)c1nc(-c2ccc(C)cc2)oc1N1CCCCC1	Mtb FBA inh active
Cc1cc2n(n1)C(c1ccco1)Nc1ccccc1-2 (centres undefined)	none
Cc1ccc(NC(=S)NC(=O)c2ccc(-c3ccc(Cl)cc3)o2)c(O)c1	none
COc1ccc2cc(C(=O)N/N=C/c3cc(OC)c(OC)c(OC)c3)[nH]c2c1	GDH-TPI inh 49
COc1cccc(C=N[C@@H](CO)[C@@H](O)c2ccc([N+](=O)[O-])cc2)c1O	none
CCOC(=O)c1cc2c(=O)n3ccccc3nc2n(C(C)C)c1=NC(=O)c1ccco1	Mtb FBA inh active
CC1CN(C(=O)/C=C/c2ccc3c(c2)OCO3)CC(C)O1 (centres undefined)	GDH-TPI inh 35
CN(Cc1cccs1)C(=O)COc1cccc(-n2cnnn2)c1	none
CC1=NN(C(=O)c2ccc(C)o2)C(O)(c2ccccc2)C1 (centres undefined)	none (no result: RecA intein inh)
C[C@H](CO)N1C[C@H](C)[C@@H](CN(C)Cc2ccncc2)OCCCC[C@H](C)Oc2ccc(NC(=O)CCCN(C)C)cc2C1=O	none (no result: UGM FP inh, Mtb betalactam, Rv3671c inh, RecA intein inh, GDH-TPI inh)
O=C(O)c1cc(=O)cc(C(=O)O)[nH]1	none
CCCN(CC(=O)Nc1ccccc1OC)C(=O)c1ccc2c(c1)NC(=O)C(C)S2 (centres undefined)	none (no result: RecA intein inh)
CCOc1ccccc1NC(=O)N1CCc2ccccc2C1	none
COCCNc1cc(C)nc2c3c(C)cc(C)nc3nn12	Mtb FBA inh active
COC(=O)Cn1cc(C=C2C(=O)N(C)C(=O)N(C)C2=O)c2ccccc21	UGM FP inh 14 (no result: Mtb FBA inh, GDH-TPI inh)
N#Cc1c(N)c(C(=O)c2ccc(Br)cc2)n2c1CCC2	GDH-TPI inh 31
CCCc1cc(=O)oc2c3c(cc(OCC(=O)NCCCn4ccnc4)c12)OC(C)(C)CC3	Mtb FBA inh 170
CCN(CC)c1ccc(/C=N/NC(=O)Cc2ccc(OC)c(OC)c2)cc1	GDH-TPI inh 46
CC(C)CCn1nnnc1C(C(C)C)N1CCC(C(N)=O)CC1 (centres undefined)	none
O=[N+]([O-])c1ccc(Oc2ccc(/C=N/O)cc2)nc1	none (no result: RecA intein inh)
O=C1CCC/C1=C/Nc1ccc(Cl)cc1	GDH-TPI inh 32
Cc1ccc(S(=O)(=O)/N=C2/C=C(Sc3ncn[nH]3)C(=O)c3ccccc32)c(C)c1	none (no result: Mtb FBA inh, RecA intein inh, GDH-TPI inh)
N#C/C(=C\c1ccc(-c2ccccc2[N+](=O)[O-])o1)C(N)=O	GDH-TPI inh 41.3
O=C1NC2(CCCCC2)C(=O)N1Cc1cccc(C(F)(F)F)c1	none
C[C@H](O)[C@@H]1CN2CCc3c([nH]c4ccccc34)[C@@H]2C[C@@H]1N(C)C(=O)Nc1cc(Cl)cc(Cl)c1	none (no result: UGM FP inh, Mtb betalactam, Rv3671c inh, RecA intein inh)
Cc1[nH][nH]c(=O)c1C(c1ccccc1[N+](=O)[O-])C(C#N)C#N (centres undefined)	RecA intein inh 70
Cn1c(C(=O)N2CCC(C(N)=O)CC2)cc2cc(Cl)ccc21	none
O=C(NCc1ccc(F)cc1)C1CCCN1C(=O)Nc1ccc(F)cc1 (centres undefined)	none
O=c1oc(Nc2ccccc2F)nc2ccccc12	none
COc1cccc(-c2nn(C)c3sc(C(=O)NCc4ccco4)cc23)c1	Mtb FBA inh 47.7
CCCCn1nc2cc(C(=O)NCc3ccc(C(F)(F)F)cc3C(F)(F)F)ccc2c1OCC	none
COc1cc(COc2ccc3c(C)c(CCC(=O)O)c(=O)oc3c2)cc(OC)c1OC	none
Cc1cc(=O)oc2c3c(cc(OCC(=O)NCCN4CCOCC4)c12)OC(C)(C)CC3	Mtb FBA inh 191 (no result: RecA intein inh)
CNc1cncc(-c2cccc(C(=O)N(C)C)c2)n1	Mtb FBA inh active (no result: UGM FP inh, Mtb betalactam, Rv3671c inh, RecA intein inh)
Cc1cccc2c1-c1sc(C(=O)NCCCN3CCC(C)CC3)cc1CO2	Mtb FBA inh active
Cc1c(C2(O)CCCCC2)[nH]c2cnccc12	Mtb FBA inh 127 (no result: RecA intein inh)
CCCS(=O)(=O)N1CCN(Cc2ccc([N+](=O)[O-])cc2)CC1	none
Cc1cc(O)c(NC(=S)NC(=O)c2ccc(-c3ccc(Cl)cc3)o2)cc1C	GDH-TPI inh 37
COc1ccc(S(=O)(=O)N2CCOC23CCN(S(=O)(=O)c2ccc(F)cc2C)CC3)cc1	none (no result: UGM FP inh, Mtb betalactam, Rv3671c inh)
CCN(CCCCN1C(=O)c2ccccc2C1=O)c1ccc2c(c1)C(=O)N(C)C2=O	GDH-TPI inh 43
O=C(CNC1=NCCC1)c1ccc(Cl)cc1	RecA intein inh 45
CN1CCc2c(sc3nc(SCC(N)=O)n(-c4ccc(Cl)cc4)c(=O)c23)C1	GDH-TPI inh 32
Cc1cc(NC(=O)COC(=O)c2cc(S(=O)(=O)N(C)C)ccc2Cl)no1	none (no result: RecA intein inh)
O=C(O)c1cc(O)c2c(c1)[C@H]([C@H]1c3cc(C(=O)O)cc(O)c3C(=O)c3c(O[C@@H]4O[C@H](CO)[C@@H](O)[C@H](O)[C@H]4O)cccc31)c1cccc(OC3O[C@H](CO)[C@@H](O)[C@H](O)[C@H]3O)c1C2=O (some centres undefined)	Rv3671c inh 75
